From PMC7862700, “An all-to-all approach to the identification of sequence-specific readers for epigenetic DNA modifications on cytosine”

Assays:
Test in all cases: DAPPL (digital affinity profiling via proximity ligation, sequencing); 10 mM Tris-HCl pH 7.5, 50 mM NaCl, 1 mM DTT, 4% glycerol, room temperature, 30 min; GST-TFs on glutathione beads, 16-mer random dsDNA library, 0.1% formaldehyde crosslink after washing; high values mean tight binding
Conditions in all cases: protein: recombinant; tags: N-terminal GST; dsDNA, one strand shown
FLI1 = target: T1, FLI1 (Homo sapiens, UniProt Q01543 1-452)
T1 sequence: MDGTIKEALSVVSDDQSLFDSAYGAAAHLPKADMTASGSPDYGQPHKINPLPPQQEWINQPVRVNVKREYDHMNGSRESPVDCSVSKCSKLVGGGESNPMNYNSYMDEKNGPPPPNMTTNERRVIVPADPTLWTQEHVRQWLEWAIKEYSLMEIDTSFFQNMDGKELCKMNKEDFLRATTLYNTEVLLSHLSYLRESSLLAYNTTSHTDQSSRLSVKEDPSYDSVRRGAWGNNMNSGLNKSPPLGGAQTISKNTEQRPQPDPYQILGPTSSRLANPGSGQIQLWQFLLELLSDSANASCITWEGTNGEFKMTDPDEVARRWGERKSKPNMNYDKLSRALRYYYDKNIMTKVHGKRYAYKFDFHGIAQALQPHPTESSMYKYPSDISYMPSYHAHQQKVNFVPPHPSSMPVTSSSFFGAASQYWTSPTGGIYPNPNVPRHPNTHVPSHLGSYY
Outline: (§1)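 Binding signal is defined as a hexamer's read frequency for one factor over its frequency for the tag-only sample. To obtain reads, GST-fused human transcription factors were expressed in yeast, captured on glutathione beads, barcoded with DNA and pooled with that sample. Pools met 200 nmole of a 16-mer random double-stranded DNA library in Tris/NaCl/DTT/glycerol buffer for 30 min at room temperature before washing, 0.1% formaldehyde crosslinking, proximity ligation (BsaI/T4 ligase, 1 h, 37 °C), PCR and Illumina NextSeq500 sequencing.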

ELK3 = target: T2, ELK3 (Homo sapiens, UniProt P41970 1-407)
T2 sequence: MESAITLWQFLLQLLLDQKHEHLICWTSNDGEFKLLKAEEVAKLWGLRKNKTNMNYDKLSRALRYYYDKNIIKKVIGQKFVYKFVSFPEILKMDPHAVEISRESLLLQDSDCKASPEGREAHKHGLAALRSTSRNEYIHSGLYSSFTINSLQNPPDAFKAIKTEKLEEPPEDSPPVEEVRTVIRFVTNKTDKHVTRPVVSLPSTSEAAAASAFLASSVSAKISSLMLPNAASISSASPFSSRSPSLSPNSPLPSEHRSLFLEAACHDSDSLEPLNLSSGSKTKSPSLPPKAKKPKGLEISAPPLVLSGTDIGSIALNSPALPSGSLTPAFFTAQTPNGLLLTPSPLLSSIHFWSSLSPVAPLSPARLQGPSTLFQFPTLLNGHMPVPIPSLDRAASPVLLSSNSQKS
Outline: as §1

SPIC = target: T3, SPIC (Homo sapiens, UniProt Q8N5J4 1-248)
T3 sequence: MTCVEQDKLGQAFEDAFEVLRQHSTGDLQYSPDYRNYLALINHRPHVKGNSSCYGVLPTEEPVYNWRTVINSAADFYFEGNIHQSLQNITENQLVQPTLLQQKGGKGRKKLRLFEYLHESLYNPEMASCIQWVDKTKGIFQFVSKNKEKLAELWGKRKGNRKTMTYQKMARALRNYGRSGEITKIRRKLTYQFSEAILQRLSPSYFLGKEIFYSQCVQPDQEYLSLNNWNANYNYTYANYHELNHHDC
Outline: as §1

GTGTAC
binding signal (FLI1): 1.07 fold enrichment (6-mer frequency, TF over GST control) | binding signal (ELK3): 1.03 fold enrichment (6-mer frequency, TF over GST control) | binding signal (SPIC): 1.2 fold enrichment (6-mer frequency, TF over GST control)
